# Screening results (PubChem BioAssay)
# Rows were chosen to be rich in hits. Some 19% of all compounds tested hit in one or more screens of this group.
# DT40 TDP1 no CPT: qHTS for Inhibitors of human tyrosyl-DNA phosphodiesterase 1 (TDP1): qHTS in cells in absence of CPT. Potency, µM (series often up to 46.2 µM), for the others: top-dose activity change, negative = growth inhibition, actives largely listed as inhibitors. hit rate 15% among 420,000. AID 686978, 2013. DT40 Tdp1-/- hTDP1 cells, no CPT, ATP luminescence, 48 h; also: potency is read from the fitted curve at half-maximal effect; % is scaled to controls: 0 for no effect and ±100 for the full control effect; nearly all actives have a fitted effect of over 55% in size
#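 Growth of hTDP1-complemented DT40 Tdp1-knockout cells is measured by ATP luminescence after at least 48 hr compound exposure at 37 °C, with DMSO substituting for the 20 nM CPT used in the parallel screen.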
# TGFb SMAD3 inh: qHTS for Inhibitors of TGF-b; HepG2 CAGA-GFP TGF-b/SMAD3 reporter, GFP fluorescence, 18 h; TGF-beta stimulated, 500 pg/mL final; Potency, µM (top dose mostly 46.1 µM), for the others: top-dose activity, negative = inhibition, most hits filed as inhibitors; AID 588855, 2011; hit rate 1.2% among 410,000; also: potency is read from the fitted curve at half-maximal effect; % is scaled to controls: 0 for no effect and ±100 for the full control effect; nearly all actives have a fitted effect of over 65% in size
#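 HEPG2 CAGA-GFP cells (1000/well, DMEM with 1% FBS) were pre-incubated 2 h at 37 degrees C, given compound by pin tool, then stimulated with TGF-beta at 500 pg/mL final for 18 h before per-cell GFP fluorescence imaging.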
# TDP1 cell CPT: qHTS for Inhibitors of human tyrosyl-DNA phosphodiesterase 1 (TDP1): qHTS in cells in presence of CPT. chicken DT40 Tdp1-/-;hTDP1 cells + 20 nM CPT, ATP luminescence, 48 h. Potency, µM (series often up to 46.2 µM), inactives show top-dose activity change, negative = growth inhibition, usual class: inhibitors. hit rate 12% among 420,000. AID 686979, 2013; also: potency is read from the fitted curve at half-maximal effect; % is scaled to controls: 0 for no effect and ±100 for the full control effect; nearly all actives have a fitted effect of over 55% in size
#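 Chicken DT40 Tdp1-/- cells stably complemented with human TDP1 were seeded at 400 cells/well in medium containing 20 nM camptothecin, exposed to pin-transferred compounds, and grown at 37 °C for at least 48 hr. Viability was read as ATP luminescence.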
# IL-1B inflam inh: qHTS for Inhibitors of Inflammasome Signaling: IL-1-beta AlphaLISA Primary Screen | THP-1 LPS/ATP IL-1B secretion, AlphaLISA, 16 h; hits give low values | activity change, % at 57.5 µM | hit rate 4.7% among 360,000; in the data active = activity change below about -50%; inconclusive = mostly about -30% to -49%; also: % is scaled to controls: 0 for no effect and ±100 for the full control effect
#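 Secreted IL-1B measured by AlphaLISA bead assay after 16 h compound exposure of THP-1 cells; compounds (final up to 57.5 uM) added 1 h before LPS (250 ng/mL) and ATP (1.25 mM) stimulation; lower signal means less secretion.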
# TDP1 block: qHTS Assay for Inhibitors of Tyrosyl-DNA Phosphodiesterase (TDP1). Tyrosyl-DNA phosphodiesterase 1 (Homo sapiens), Q9NUW8. recombinant TDP1, AlphaScreen DNA substrate cleavage. Potency, µM (top dose mostly 130 µM), without a hit: top-dose activity change, negative = inhibition, most hits filed as inhibitors. hit rate 0.28% among 350,000. AID 485290, 2010; also: potency is read from the fitted curve at half-maximal effect; % is scaled to controls: 0 for no effect and ±100 for the full control effect; nearly all actives have a fitted effect of over 40% in size
# Target sequence (Q9NUW8 whole entry, looked up): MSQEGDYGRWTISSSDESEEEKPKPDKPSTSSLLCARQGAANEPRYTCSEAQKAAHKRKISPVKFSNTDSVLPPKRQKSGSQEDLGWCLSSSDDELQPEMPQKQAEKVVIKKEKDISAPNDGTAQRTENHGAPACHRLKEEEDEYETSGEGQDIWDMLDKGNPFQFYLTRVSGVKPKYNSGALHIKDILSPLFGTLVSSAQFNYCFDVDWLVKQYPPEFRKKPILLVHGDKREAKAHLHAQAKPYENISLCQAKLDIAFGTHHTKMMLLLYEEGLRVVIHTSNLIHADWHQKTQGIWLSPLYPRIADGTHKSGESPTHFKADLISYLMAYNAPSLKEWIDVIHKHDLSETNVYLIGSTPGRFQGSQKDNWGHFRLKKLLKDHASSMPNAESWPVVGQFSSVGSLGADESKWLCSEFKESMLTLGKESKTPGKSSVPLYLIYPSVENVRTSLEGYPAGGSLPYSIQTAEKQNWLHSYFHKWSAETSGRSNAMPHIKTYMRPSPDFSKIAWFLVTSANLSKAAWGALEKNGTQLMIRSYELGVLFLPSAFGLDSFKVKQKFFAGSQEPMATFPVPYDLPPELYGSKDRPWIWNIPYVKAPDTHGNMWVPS
#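 E. coli-derived human Tdp1, 1 nM final. Cpd preinc 15 min RT; substrate 15 nM final, 5 min RT; AS bead mix 10 ug/ml final, 10 min RT. Signal loss = tyrosine-FITC cleavage. No-enzyme wells = max signal.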
# HepG2 tox: qHTS for Inhibitors of TGF-b: Cytotox Counterscreen; HepG2 CAGA-GFP viability, ATP luminescence, 18 h; Potency, µM (titrated, usually from 46.1 µM), without a hit: at the top dose activity change, negative = cytotoxicity, usual class: cytotoxic; hit rate 0.76% among 410,000; also: potency is read from the fitted curve at half-maximal effect
#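 HepG2 CAGA-GFP cells (1000/well, DMEM with 1% FBS) received compound, then TGF-beta at 500 pg/mL final, and were incubated 18 hours at 37 degrees C. Viability was read by CellTiter-Glo luminescence. Media-only wells were set as complete cell-killing and DMSO as no toxicity.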
# Numbers without * were called inactive; ? = inconclusive; . = not tested or not shown; [ ] = another dose, or the depositor's remark. Unless noted, calls follow the shape of the dose curve; as a rule, active = well fitted curve in the direction sought with a large enough effect; inconclusive = small, poorly fitted or top-dose-only effect, or another doubt; inactive = no such curve, though single readings can be large; an effect the other way counts as inactive or inconclusive.
SMILES,DT40 TDP1 no CPT,TGFb SMAD3 inh,TDP1 cell CPT,IL-1B inflam inh,TDP1 block,HepG2 tox
Cc1ccc(CNC(=O)c2ccccc2NS(=O)(=O)c2ccc(Cl)nc2)cc1,-17%,16µM*,-23%,-13,0%,-34%
O=C(/C=C/c1ccc2c(c1)OCO2)c1ccc(O)cc1O,?,?,?,-95*,.,-20%
CN(C)CCn1c2c(c(SCC(=O)Nc3cccc4ccccc34)nc1=O)CCCC2,?,-6%,?,-8,6%,-8%
CCCCCNC(=O)C(c1cccc2ccccc12)n1c(=O)c(-c2cc3ccccc3[nH]2)nc2ccccc21 (centres undefined),?,.,?,58,.,.
CC(=O)NC(=S)Nc1ccc(S(=O)(=O)N(C)Cc2ccccc2)cc1,?,?,?,-27,5%,1%
Cc1ccc(C(=O)NCC(c2ccc3c(c2)OCO3)N2CCN(c3ccc(F)cc3)CC2)cc1 (centres undefined),1.5µM*,?,2.9µM*,.,10%,-35%
COC(=O)C1CCN(S(=O)(=O)CCNC(=O)c2ccc3c(c2)OCO3)CC1,-1%,10%,10%,-13,-1%,-8%
CC(C)C[C@H](NC(=O)OC(C)(C)C)c1nnc(SCc2ccccc2)o1,23µM*,0%,?,-19,-2%,2%
C=CCc1cccc(/C=N/NC(=O)c2ccccc2OC)c1O,?,-23%,?,178,5%,-35%
CCCCNS(=O)(=O)c1ccc2nc(SCC(N)=O)[nH]c2c1,?,3%,-10%,-2,.,-32%
CCCCCCCN1C2=NCCN2c2ccccc21,18µM*,-28%,12µM*,-55*,0%,-41%
Cc1ccc(NC(=S)NCC2CCN(C(C)c3ccccc3)C2)cc1C (centres undefined),16µM*,?,23µM*,-29,0%,-35%
COc1ccccc1NS(=O)(=O)c1cc(NC(=O)CCC(=O)c2cccs2)ccc1Cl,?,-19%,?,-2,3%,-16%
O=S1(=O)CC(N2CCSCC2)CN1Cc1cn(Cc2ccc(F)cc2)nn1 (centres undefined),-11%,.,4%,0,.,.
Nc1ccn([C@@H]2O[C@H](C(=O)Nc3cc(C(F)(F)F)cc(C(F)(F)F)c3)[C@@H](O)[C@H]2O)c(=O)n1,-21%,-4%,-9%,44,.,-20%
COc1ccccc1C(=O)N(Cc1ccccc1)c1ccc(C)cc1,?,2%,15µM*,?,0%,-18%
CS(=O)(=O)c1ccc(Nc2nc(C(N)Cc3ccc(F)cc3)cs2)cc1 (centres undefined),21µM*,?,16µM*,-28,.,-42%
COc1cc(/C=C2\N=C(C)OC2=O)cc(OC)c1OC,?,4%,?,0,3%,-5%
O=C1[C@@H]2[C@H]3[C@H](O)[C@H](O)C/C(=N/OCc4ccccc4)[C@H]3CC[C@H]2C(=O)N1c1ccc(F)cc1F,.,.,.,.,6%[21 µM],.
CC(C)(C)C1CCC(OC(=O)C[N+]2(C)CCCCC2)CC1 (centres undefined),10µM*,-7%,?,-6,2%,-27%
O=C(CCOc1ccccc1)NO,11µM*,.,10µM*,.,.,.
O=S1(=O)CCOCCCN1Cc1cccc(C(F)(F)F)c1,-8%,1%,-9%,20,.,3%
CCCCOc1cccc(C2c3c(-c4cc(C)ccc4O)n[nH]c3C(=O)N2CCOC)c1 (centres undefined),?,?,?,.,6%,-110%
COc1ccc(CCNC(=O)c2c(C)oc3ncn(CC(C)C)c(=O)c23)c(OC)c1,16µM*,-6%,16µM*,.,-4%,-3%
c1cnc2nc(-c3ccc4c(c3)OCO4)cn2c1,?,24%,-13%,-19,3%,-5%
SMILES,DT40 TDP1 no CPT,TGFb SMAD3 inh,TDP1 cell CPT,IL-1B inflam inh,TDP1 block,HepG2 tox
CC1CCN(C(=O)Cn2c(-c3cccs3)cc3cc(Cl)ccc32)CC1,?,?,16µM*,.,5%,-21%
O=C(C[n+]1c(Cl)ccc2ccccc21)c1ccc2ccccc2c1,-7%,28%,-14%,.,.,-9%
COc1cccc(-c2ccc(NC(=O)C3CCCN(CCCn4cccn4)C3)cc2)c1 (centres undefined),?,21%,?,-26,3%,-38%
Cc1ccc(S(=O)(=O)N2CCOCC2)cc1NC(=O)CN(C)CC(=O)Nc1cccc(F)c1,21µM*,-11%,?,-16,.,-11%
CC(COc1ccc(C(C)C)cc1)NC(=O)c1ccc(Br)o1 (centres undefined),.,.,.,.,2%,.
CCCCN(c1nc2ccccc2nc1Cl)S(=O)(=O)c1ccc(C)cc1,9.2µM*,?,21µM*,8,.,-12%
COc1cccc(NS(=O)(=O)c2ccc3c(c2)C2C=CCC2C(c2ccc(C(=O)O)cc2)N3)c1 (centres undefined),-11%,8%,-9%,13,5%,-3%
O=C(c1ccccc1)N1CCN2C(=O)c3ccccc3C12c1ccc(Cl)cc1 (centres undefined),18µM*,40%,21µM*,?,6%,-7%
CN(Cc1ccccc1)C(=O)c1cccc(NC(=O)Cc2ccc(NC(=O)C3CCN(C(=O)C4CC4)CC3)cc2)c1,-16%,36%,-1%,-11,.,2%
CCN(CC)c1nc(-c2ccccc2)ncc1S(=O)(=O)c1ccc(C)cc1,16µM*,?,?,0,.,-14%
CCC(=O)Nc1cccc(C(=O)/C=C/c2ccc(F)cc2)c1,2.6µM*,20µM*,4.6µM*,-80*,3%,14µM*
CN1OC[C@@H]2CN(Cc3cc(Cl)cc(Cl)c3)[C@H](c3cccc(Oc4ccccc4)c3)C[C@@H]21,?,-4%,?,?,.,-22%
Cc1cc(NC(=O)CCC(=O)N(CCC(C)C)C(C(=O)NCC2CCCO2)c2ccccc2C)no1 (centres undefined),?,?,-11%,-57*,10%,-21%
CN(C(=S)Nc1ccc(Oc2ccccc2)cc1)C1CCCCC1,26µM*,?,?,-100*,3%,-34%
